Each structure is given as a SMILES string. Records with an inconclusive call do not appear. Entries that show only a call come without a potency. Activity calls are given as the source filed them. Calls follow the shape of the dose curve; as a rule, active = well fitted inhibition curve with a large enough effect; inconclusive = small, poorly fitted or top-dose-only effect; inactive = flat fitted curve, though single readings scatter.

Sequence of Microtubule-associated protein tau (Homo sapiens) (P10636 561-689 P618L limits assumed): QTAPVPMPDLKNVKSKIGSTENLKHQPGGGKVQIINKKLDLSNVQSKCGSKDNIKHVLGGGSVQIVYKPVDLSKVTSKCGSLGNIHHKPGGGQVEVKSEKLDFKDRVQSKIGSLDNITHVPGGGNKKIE

For this assay, the target named is Microtubule-associated protein tau (Homo sapiens) (UniProt P10636). Briefly: Confirmation Concentration-Response Assay for Inhibitors of Tau Fibril Formation, Thioflavin T Binding. Particulars: recombinant tau K18 P301L (four-repeat tau fragment) heparin fibrillization, ThT fluorescence; series mostly up to 100 µM. The source says:
NIH Molecular Libraries Probe Production Network [MLPCN] NIH Chemical Genomics Center [NCGC] MLPCN Grant: X01 MH083262-01 Assay Provider: Carlo Ballatore, University of Pennsylvania NCGC Assay Overview: The microtubule-associated protein tau is an abundant protein in the axons of neurons that stabilizes microtubules. With its ability to modulate microtubule dynamics, tau contributes directly or indirectly, to key structural and regulatory cellular functions. Particularly important is the influence tau exerts on axonal transport, which allows signaling molecules, trophic factors and other essential cellular constituents to travel along the axons. Under pathological conditions, tau becomes sequestered into insoluble aggregates called neurofibrillary tangles. This phenomenon is believed to have pathological consequences by promoting axonal transport deficits that ultimately lead to synaptic dysfunction and neuronal loss. To identify inhibitors of tau aggregation, a heparin-induced tau fibril formation assay was used that employed a recombinantly expressed fragment of tau, K18 (Q242-E372), bearing a P301L mutation (Gustke et al. 1994; Hong et al. 1998). This assay monitors tau fibrillization by Thioflavin T (ThT) fluorescence. Gustke, N., B. Trinczek, et al. (1994). "Domains of tau protein and interactions with microtubules." Biochemistry 33(32): 9511-22. Hong, M., V. Zhukareva, et al. (1998). "Mutation-specific functional impairments in distinct tau isoforms of hereditary FTDP-17." Science 282(5395): 1914-7. Li, W. and V. M. Lee (2006). "Characterization of two VQIXXK motifs for tau fibrillization in vitro." Biochemistry 45(51): 15692-701. von Bergen, M., S. Barghorn, et al. (2001). "Mutations of tau protein in frontotemporal dementia promote aggregation of paired helical filaments by enhancing local beta-structure." J Biol Chem 276(51): 48165-74.
For screening, 2 uL/well human K18 P301L (15 uM unlabeled and 0.24 uM Alexa 594-labeled tau, final concentrations) in reagent buffer (100 mM sodium acetate pH 7) was dispensed into black solid 1536-well plates (Grenier) using a solenoid-based dispenser. Following transfer of 23 nL compound or DMSO vehicle by a pin tool, 2 uL/well heparin (20 uM final concentration) in reagent buffer was added and the plate centrifuged 15 s at 1000 RPM. Plates were incubated 6 hr at 37 C and then 1 uL/well ThT (30 uM final concentration) was added. After a 1 hr ambient incubation, the plates were read by an Envision (Perkin Elmer) to monitor ThT fluorescence (450/8 nm excitation and 510/23 nm emission). Keywords: NIH Roadmap, MLPCN, MLI, MLSMR, NCGC, qHTS, tau, tauopathies, Alzheimer's disease, fibril, neurodegeneration, aggregation
As to `CN(C(=S)Nc1cccnc1)c1ccc(O)cc1`, the Potency is 10 µM (active).

Turning to `COc1ccc(NC(=O)Cn2cc(S(=O)(=O)N3CCN(c4ccccc4F)CC3)c3ccccc3c2=O)cc1Cl`, the Potency entry was “inactive”.

For the molecule `CCn1nccc1C(=O)Nc1cc(Cl)cc(Cl)c1`, the Potency entry was “inactive”.

As for `NC[C@@H](O)c1ccc(O)c(O)c1`, the Potency entry is “inactive”.

Regarding `CN(c1ccccc1)S(=O)(=O)c1nnc(NC(=O)COc2ccccc2)s1`, the Potency entry was “inactive”.

Turning to `CCOC(=O)c1nn(-c2ccccc2)c(=O)c2c(NC(=O)c3ccccc3)scc12`, the Potency entry was “inactive”.

As to `Nc1cc(-c2ccncc2)c[nH]c1=O`, the Potency was 10 µM (active).

Take `O=C(NCc1cccnc1)C1CCN(S(=O)(=O)c2cccs2)CC1`: the Potency result was “inactive”.

In the case of `Cc1ccc(N(C)S(=O)(=O)c2nnc(NC(=O)C3CCCCC3)s2)cc1`, the Potency entry was “inactive”.

On to `CCOC(=O)c1nn(-c2ccc(OC)cc2)c(=O)c2c(NC(=O)Cc3ccccc3)scc12`, for which the Potency result is “inactive”.

As for `COc1ccc2c(c1)c(CC(=O)N1CCOCC1)c(C)n2C(=O)c1ccc(Cl)cc1`, the Potency entry was “inactive”.

Regarding `O=C(NCCCO)Nc1ccc2nc(-c3ccco3)c(-c3ccco3)nc2c1`, the Potency was 3.16 µM (active).

Regarding `NCCc1ccc(O)c(O)c1`, the Potency entry was “inactive”.

As for `N#Cc1cccc(NC(=O)c2ccc3c(c2)N(Cc2cccc(Cl)c2)C(=O)c2ccccc2S3(=O)=O)c1`, the Potency result is “inactive”.

`Cc1ccc(NC(=O)N2CCN(c3ccccn3)CC2)cc1`: the Potency entry is “inactive”.

On to `CCOC(=O)c1nn(-c2ccc(F)cc2)c(=O)c2c(N)scc12`, for which the Potency was 5.01 µM (active).

Consider `CCOC(=O)c1nn(-c2ccccc2)c(=O)c(C#N)c1C`, for which the Potency result is “inactive”.

Consider `Cn1sc(NC(=O)c2ccccc2)nc1=O`, for which the Potency entry was “inactive”.

With `Cc1nc2ccccc2oc1=O`, the Potency entry is “inactive”.

Consider `Nc1scc2c(C(=O)O)nn(-c3ccccc3)c(=O)c12`, for which the Potency is 6.31 µM (active).

In the case of `Nc1nn(-c2ccccc2)c(=O)c2c(N)scc12`, the Potency is 5.01 µM (active).

For `CCOC(=O)c1ccc(S(=O)(=O)Nc2nc3cc(S(=O)(=O)NC4=NCCCCC4)ccc3s2)cc1`, the Potency was 10 µM (active).

For the molecule `NC(=O)c1nn(-c2ccccc2)c(=O)c2c(N)scc12`, the Potency was 4.47 µM (active).

Regarding `COc1cccc(/C=C2/SC(=S)N(CC(=O)Nc3nnc(C)s3)C2=O)c1`, the Potency result was “inactive”.

For `COC(=O)CSc1nc2ccc(NC(=O)CSc3nnnn3Cc3ccccc3)cc2s1`, the Potency result is “inactive”.

With `CCOC(=O)c1nn(-c2ccc(Cl)cc2)c(=O)c2c(N)scc12`, the Potency was 2.24 µM (active).

Take `O=C(Cc1ccccc1)Nc1sc2c(c1C(=O)Nc1ccc(Br)cc1)CCCC2`: the Potency result was “inactive”.

`NC[C@H](O)c1ccc(O)c(O)c1`: the Potency was 5.62 µM (active).

Consider `O=C(Nc1sc2c(c1C(=O)Nc1cccc(Cl)c1)CCCC2)c1cccs1`, for which the Potency was 3.55 µM (active).

`CCc1ccc(S(=O)(=O)Nc2cc(SCC(=O)O)c(O)c3ccccc23)cc1`: the Potency was 5.62 µM (active).

As to `O=S(=O)(c1ccc(N=C2NN=C(c3cc(F)ccc3F)CS2)cc1)N1CCOCC1`, the Potency is 4.47 µM (active).

With `COc1cc(/C=N/N=C2/NC(=O)C(CC(=O)O)S2)ccc1OCc1ccc(Cl)cc1` (stereo not given), the Potency result is “inactive”.

Turning to `COc1ccc(Cl)cc1NC(=O)c1c(NCc2sccc2C)sc2c1CCCC2`, the Potency is 1 µM (active).

With `COc1cccc(/C=C2/SC(=S)N(CC(=O)Nc3nccs3)C2=O)c1`, the Potency entry is “inactive”.

On to `CCOC(=O)c1c(N)sc2c1CN(C)CC2`, for which the Potency entry was “inactive”.

Take `Nc1scc2c(C(=O)NCc3ccccc3)nn(-c3ccccc3)c(=O)c12`: the Potency was 7.08 µM (active).

As to `O=C(Nc1cccc(-c2nc3ccccc3o2)c1)c1cc([N+](=O)[O-])ccc1N1CCOCC1`, the Potency entry is “inactive”.

Consider `COc1ccc2oc(-c3ccc(NC(=O)c4ccc(N5CCOCC5)c([N+](=O)[O-])c4)cc3)nc2c1`, for which the Potency result is “inactive”.

For `CC(C)Cn1c(O)c(/C=C2\C=NN=C2c2ccccc2)sc1=S`, the Potency result was “inactive”.

As for `O=S(=O)(c1ccc2nc(-c3ccco3)c(-c3ccco3)nc2c1)N1CCOCC1`, the Potency was 4.47 µM (active).
